Our source for the inhibition values is ChEMBL document CHEMBL1961873, “Compounds: GSK PKIS; Assays: Nanosyn kinase panel” (2012).

Assay [1] addresses MAP/microtubule affinity-regulating kinase 3 (Homo sapiens) (UniProt P27448). As to conditions: at 1 µM.
Assay [2] deals with T1, MAP/microtubule affinity-regulating kinase 4 (Homo sapiens) (UniProt Q96L34).
T1 sequence (whole entry): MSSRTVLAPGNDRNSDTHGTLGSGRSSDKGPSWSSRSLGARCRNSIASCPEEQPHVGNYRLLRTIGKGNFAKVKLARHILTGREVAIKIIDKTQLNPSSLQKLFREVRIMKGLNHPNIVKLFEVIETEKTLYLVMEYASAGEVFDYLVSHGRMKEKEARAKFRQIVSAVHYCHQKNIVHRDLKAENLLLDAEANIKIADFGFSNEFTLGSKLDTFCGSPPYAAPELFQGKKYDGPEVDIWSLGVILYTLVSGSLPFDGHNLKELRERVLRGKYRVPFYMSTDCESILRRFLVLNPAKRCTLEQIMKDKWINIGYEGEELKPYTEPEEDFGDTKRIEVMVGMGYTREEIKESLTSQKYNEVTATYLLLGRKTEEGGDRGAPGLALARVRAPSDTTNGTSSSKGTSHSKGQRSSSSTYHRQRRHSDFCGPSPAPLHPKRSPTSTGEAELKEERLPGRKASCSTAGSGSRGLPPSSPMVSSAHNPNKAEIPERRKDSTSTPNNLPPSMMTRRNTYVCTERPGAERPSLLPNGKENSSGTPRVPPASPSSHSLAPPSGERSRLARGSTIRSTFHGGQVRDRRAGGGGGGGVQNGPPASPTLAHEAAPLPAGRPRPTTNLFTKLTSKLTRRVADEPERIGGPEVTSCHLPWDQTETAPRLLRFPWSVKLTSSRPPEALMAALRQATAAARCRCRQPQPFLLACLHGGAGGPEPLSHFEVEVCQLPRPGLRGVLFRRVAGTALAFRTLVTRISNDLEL
Conditions: at 0.1 µM.

In assay [3] the target is T1, MAP/microtubule affinity-regulating kinase 4 (Homo sapiens). As to conditions: at 1 µM.
Assay [4] has as its target Maternal embryonic leucine zipper kinase (Homo sapiens) (UniProt Q14680). As to conditions: at 0.1 µM.
For assay [5] the target is unchanged. As to conditions: at 1 µM.
Assay [6] concerns the target MAP kinase-interacting serine/threonine-protein kinase 1 (Homo sapiens) (UniProt Q9BUB5). As to conditions: at 0.1 µM.
Assay [7] has the same target. As to conditions: at 1 µM.
Assay [8] concerns the target MAP kinase-interacting serine/threonine-protein kinase 2 (Homo sapiens) (UniProt Q9HBH9). Conditions: at 0.1 µM.
Assay [9] has the same target. Conditions: at 1 µM.
The target of assay [10] is Serine/threonine-protein kinase MARK2 (Homo sapiens) (UniProt Q7KZI7). As to conditions: at 0.1 µM.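 Also: mean percent inhibition of PAR-1Balpha kinase activity, reported from the GSK PKIS screen.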
Chain of Serine/threonine-protein kinase MARK2 (Homo sapiens) (Q7KZI7 whole entry): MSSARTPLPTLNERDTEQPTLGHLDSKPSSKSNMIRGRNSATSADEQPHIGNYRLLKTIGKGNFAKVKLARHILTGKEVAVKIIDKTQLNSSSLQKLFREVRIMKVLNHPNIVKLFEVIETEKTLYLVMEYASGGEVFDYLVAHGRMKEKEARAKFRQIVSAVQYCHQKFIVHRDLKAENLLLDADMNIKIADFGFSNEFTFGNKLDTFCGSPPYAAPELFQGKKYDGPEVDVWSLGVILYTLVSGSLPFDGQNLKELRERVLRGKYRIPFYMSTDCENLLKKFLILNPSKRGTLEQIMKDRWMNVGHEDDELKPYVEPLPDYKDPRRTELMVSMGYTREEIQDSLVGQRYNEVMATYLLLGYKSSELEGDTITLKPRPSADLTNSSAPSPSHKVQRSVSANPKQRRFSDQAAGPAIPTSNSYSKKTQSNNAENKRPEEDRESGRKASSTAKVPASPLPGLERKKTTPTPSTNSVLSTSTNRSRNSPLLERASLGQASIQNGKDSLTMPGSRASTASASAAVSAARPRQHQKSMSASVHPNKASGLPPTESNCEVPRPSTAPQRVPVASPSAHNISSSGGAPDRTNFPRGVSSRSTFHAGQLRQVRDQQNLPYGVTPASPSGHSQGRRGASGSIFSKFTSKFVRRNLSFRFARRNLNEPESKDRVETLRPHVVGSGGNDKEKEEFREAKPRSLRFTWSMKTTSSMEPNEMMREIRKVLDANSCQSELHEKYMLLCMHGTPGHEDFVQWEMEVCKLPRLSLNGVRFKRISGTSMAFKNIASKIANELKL

Chain of MAP kinase-interacting serine/threonine-protein kinase 1 (Homo sapiens) (Q9BUB5 whole entry, looked up): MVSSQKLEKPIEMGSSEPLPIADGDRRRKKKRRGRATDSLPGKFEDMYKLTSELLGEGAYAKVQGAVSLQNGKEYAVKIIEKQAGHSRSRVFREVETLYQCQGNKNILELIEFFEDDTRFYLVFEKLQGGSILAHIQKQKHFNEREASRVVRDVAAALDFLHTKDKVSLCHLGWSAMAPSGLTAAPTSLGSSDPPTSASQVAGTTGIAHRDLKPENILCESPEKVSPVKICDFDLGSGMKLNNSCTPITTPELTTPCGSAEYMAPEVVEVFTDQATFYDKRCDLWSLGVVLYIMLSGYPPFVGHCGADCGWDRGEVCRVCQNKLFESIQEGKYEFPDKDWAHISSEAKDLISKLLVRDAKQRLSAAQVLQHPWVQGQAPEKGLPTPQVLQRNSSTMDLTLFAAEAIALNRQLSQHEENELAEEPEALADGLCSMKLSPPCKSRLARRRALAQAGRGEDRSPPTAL
Chain of MAP/microtubule affinity-regulating kinase 3 (Homo sapiens) (P27448 whole entry, looked up): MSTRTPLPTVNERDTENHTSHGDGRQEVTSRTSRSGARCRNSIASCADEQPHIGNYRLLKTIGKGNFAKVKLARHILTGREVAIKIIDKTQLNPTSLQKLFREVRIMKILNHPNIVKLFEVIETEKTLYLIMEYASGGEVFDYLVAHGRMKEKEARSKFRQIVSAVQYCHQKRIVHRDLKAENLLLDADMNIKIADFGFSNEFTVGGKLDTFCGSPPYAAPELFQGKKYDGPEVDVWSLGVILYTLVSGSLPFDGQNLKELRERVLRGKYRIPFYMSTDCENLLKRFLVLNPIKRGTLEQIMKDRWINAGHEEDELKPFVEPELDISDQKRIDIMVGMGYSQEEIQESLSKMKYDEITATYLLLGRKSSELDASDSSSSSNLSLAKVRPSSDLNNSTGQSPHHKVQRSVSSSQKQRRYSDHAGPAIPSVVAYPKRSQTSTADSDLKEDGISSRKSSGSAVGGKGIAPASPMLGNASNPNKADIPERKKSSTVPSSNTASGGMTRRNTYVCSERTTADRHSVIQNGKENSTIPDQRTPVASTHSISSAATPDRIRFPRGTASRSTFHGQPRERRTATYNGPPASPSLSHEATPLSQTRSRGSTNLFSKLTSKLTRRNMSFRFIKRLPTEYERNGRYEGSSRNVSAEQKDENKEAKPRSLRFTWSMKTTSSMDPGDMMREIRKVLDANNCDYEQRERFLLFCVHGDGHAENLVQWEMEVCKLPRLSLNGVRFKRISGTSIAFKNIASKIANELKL
Chain of Maternal embryonic leucine zipper kinase (Homo sapiens) (Q14680 whole entry, looked up): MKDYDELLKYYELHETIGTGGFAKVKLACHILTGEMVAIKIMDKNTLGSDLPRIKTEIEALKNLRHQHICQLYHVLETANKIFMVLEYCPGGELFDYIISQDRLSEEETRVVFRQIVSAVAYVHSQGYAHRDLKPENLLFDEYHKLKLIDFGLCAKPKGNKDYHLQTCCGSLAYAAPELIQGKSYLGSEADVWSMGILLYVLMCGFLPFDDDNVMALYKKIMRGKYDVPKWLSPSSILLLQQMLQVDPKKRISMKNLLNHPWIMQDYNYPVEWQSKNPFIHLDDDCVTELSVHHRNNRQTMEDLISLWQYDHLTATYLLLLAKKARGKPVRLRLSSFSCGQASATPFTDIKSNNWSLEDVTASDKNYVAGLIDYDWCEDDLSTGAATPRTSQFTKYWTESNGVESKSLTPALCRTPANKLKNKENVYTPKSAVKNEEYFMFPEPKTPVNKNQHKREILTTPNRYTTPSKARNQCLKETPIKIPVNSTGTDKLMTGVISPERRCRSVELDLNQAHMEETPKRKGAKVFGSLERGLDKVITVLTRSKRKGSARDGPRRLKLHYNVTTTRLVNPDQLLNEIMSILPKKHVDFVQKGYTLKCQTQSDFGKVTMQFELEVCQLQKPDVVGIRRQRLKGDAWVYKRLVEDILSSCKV
Chain of MAP kinase-interacting serine/threonine-protein kinase 2 (Homo sapiens) (Q9HBH9 whole entry, looked up): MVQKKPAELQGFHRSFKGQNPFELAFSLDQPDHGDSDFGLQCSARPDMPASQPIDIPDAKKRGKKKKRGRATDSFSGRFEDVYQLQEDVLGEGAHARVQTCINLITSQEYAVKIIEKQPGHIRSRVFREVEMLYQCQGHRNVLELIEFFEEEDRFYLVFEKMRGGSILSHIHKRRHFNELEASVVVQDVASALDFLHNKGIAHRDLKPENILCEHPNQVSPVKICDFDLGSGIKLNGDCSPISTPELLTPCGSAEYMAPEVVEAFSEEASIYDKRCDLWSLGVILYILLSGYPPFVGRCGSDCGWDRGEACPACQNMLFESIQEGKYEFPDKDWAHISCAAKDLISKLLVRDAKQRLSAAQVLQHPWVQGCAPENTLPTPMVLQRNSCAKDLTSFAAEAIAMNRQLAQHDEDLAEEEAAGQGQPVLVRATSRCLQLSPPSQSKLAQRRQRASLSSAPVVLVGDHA

Take `O=C(Nc1n[nH]c2nc(-c3ccco3)ccc12)C1CC1`: the inhibition (usually the change of the read-out against control, counted positive when it falls) came to 1.53% in assay [1]; 0.31% in assay [2]; 0.56% in assay [3]; 2.23% in [4]; 2.05% in assay [5]; 1.89% in assay [6]. Further, the inhibition in [7] was found to be 9.62%; in [8], 0.06%; in assay [9] it was 4.01%; in [10], 0.19%.

`C[C@@H](Oc1cc(-n2cnc3ccc(OCC4CCN(C)CC4)cc32)sc1C(N)=O)c1ccccc1Cl`: the inhibition in assay [1] turned out to be 31.2%; in assay [2] it was 6.41%; in [3], 23.9%; in [4], 7.59%; in assay [5], 37.9%; in assay [6], 2.4%. Besides, the inhibition amounted to 5.78% in assay [7], 1.96% in assay [8], 5.86% in assay [9] and 3.52% in [10].

For `CN(C)c1ccc2c(c1)/C(=C/Nc1ccc(S(N)(=O)=O)cc1)C(=O)N2`, the inhibition is 32.7% in assay [1]; 6.9% in [2]; 32.5% in assay [3]; 3.82% in assay [4]; 20.4% in assay [5]; 1.64% in assay [6]. For the same compound, the inhibition in [7] was found to be 9.3%; in assay [8], 1.66%; in assay [9] it was 3.67%; in assay [10] it was 3.86%.

Consider `O=C(Nc1n[nH]c2cc(-c3cc(F)ccc3F)ccc12)C1CC1`, for which the inhibition in assay [1] was -0.14%; in assay [2], 2.5%; in assay [3] it was 5.44%; in [4], 2.11%; in [5], 5.13%; in assay [6] it was 3.39%. Also, the inhibition in assay [7] is 12.6%; in assay [8], 1.25%; in [9], 2.16%; in assay [10] it was -1.51%.

Regarding `CCN(CC)Cc1ccc(Nc2nccc(-c3cnn4ncccc34)n2)cc1`, the inhibition was 24.7% in assay [1]; 4.42% in assay [2]; 18.9% in [3]; 12.5% in [4]; 55.4% in assay [5]; 2.28% in assay [6]. Besides, the inhibition in assay [7] was found to be 9.82%; in assay [8], 2.76%; in assay [9] it was 8.84%; in [10], 3.28%.

As to `NC(=O)Cc1ccccc1Oc1nccc(-c2c(-c3ccc(F)cc3)ncn2C2CCNCC2)n1`, the inhibition stood at 5.15% in assay [1]; 1.54% in assay [2]; 1.97% in assay [3]; 1.5% in [4]; 5.18% in assay [5]; 1.93% in assay [6]. Also, the inhibition in assay [7] is 1.72%; in assay [8] it was 0.62%; in assay [9] it was 0.77%; in assay [10] it was 1.48%.

As to `COc1cccc(/C=N/Nc2ncnc3c2cnn3-c2cccc(OC)c2)c1`, the inhibition in assay [1] is 0.87%; in assay [2], 0.94%; in assay [3], 0.58%; in [4], 3.83%; in [5] it was 9.57%; in assay [6], 2.02%. The inhibition in assay [7] is 4.36%; in assay [8], -0.25%; in assay [9], 2.4%; in assay [10] it was -5.9%.

Regarding `CCS(=O)(=O)c1ccc(OC)c(Nc2ncc(-c3ccccc3Cl)o2)c1`, the inhibition in assay [1] is -1.14%; in assay [2] it was -1.13%; in assay [3] it was 0.41%; in [4] it was -0.46%; in assay [5], 3.44%; in [6], 1.1%. In addition, the inhibition in [7] was determined as 5.2%; in assay [8] it was 0.17%; in [9] it was 7.7%; in assay [10], 1.4%.

Turning to `CN(c1ccc(NC(=O)Nc2c(Cl)cccc2Cl)cc1)c1ccnc(Nc2cccc(CS(C)(=O)=O)c2)n1`, the inhibition in assay [1] amounted to 13.3%; in [2] it was 2.82%; in [3], 12.8%; in assay [4] it was 3.73%; in assay [5] it was 3.32%; in assay [6], 10.2%. Moreover, the inhibition in assay [7] is 27.9%; in assay [8] it was 20.4%; in assay [9] it was 45.6%; in [10] it was -0.82%.

Regarding `COc1cc(N2CCN(C(C)C)CC2)ccc1Nc1nc(Nc2ccc(F)cc2C(=O)NC[C@@H](O)CO)c2cc[nH]c2n1`, the inhibition in assay [1] turned out to be 19.6%; in [2], 1.95%; in assay [3] it was 2.9%; in assay [4], 3.61%; in [5] it was 19.9%; in assay [6], 3.33%. The inhibition in [7] was determined as 8.52%; in assay [8] it was 1.03%; in [9], 5.28%; in [10], 1.97%.

`COc1cccc(-n2cnc3c(N/N=C/c4ccncc4)ncnc32)c1`: the inhibition in assay [1] is 3.88%; in assay [2], 0.84%; in assay [3] it was 4.83%; in assay [4], -1.92%; in assay [5], -4.7%; in [6] it was 0.43%. The inhibition is 16.5% in assay [7], 3.13% in assay [8], 13.7% in [9] and 0.99% in assay [10].

Take `C/C(Nc1ccc(S(N)(=O)=O)cc1)=C1/C(=O)Nc2ccccc21`: the inhibition in [1] is 19.8%; in [2], 4.34%; in assay [3], 28.2%; in assay [4] it was 2.57%; in assay [5] it was 41.9%; in assay [6], -1.24%. Besides, the inhibition in assay [7] was 3.04%; in assay [8], -1.74%; in [9], 3.41%; in [10], 2.01%.

On to `COc1ccc2cc(-c3c(-c4ccncc4)nc(-c4ccc([S+](C)[O-])cc4C)n3C)ccc2c1` (stereo not given), for which the inhibition in assay [1] is -1.9%; in assay [2], -0.17%; in assay [3], -0.24%; in [4] it was 0.29%; in [5], 0.51%; in assay [6] it was 5.22%. Further, the inhibition in [7] is 10%; in [8] it was 0.98%; in [9], 3.96%; in [10] it was -1.24%.

Regarding `NC(=O)c1cc(-c2ccncc2)cc(-c2ccccc2)c1N`, the inhibition stood at 11.9% in [1]; 2.69% in assay [2]; 1.61% in assay [3]; 4.36% in [4]; 7.85% in [5]; 3.23% in assay [6]. In addition, the inhibition in [7] was 9.56%; in [8] it was 2.09%; in assay [9], 6.55%; in [10], 2.08%.

In the case of `NCc1ccc(-n2c(-c3nonc3N)nc3cnccc32)cc1`, the inhibition in assay [1] came out at 22.6%; in assay [2], 4.49%; in assay [3], 13.3%; in assay [4], 33.9%; in [5], 88.2%; in assay [6], 4.41%. For the same compound, the inhibition in [7] is 13.6%; in [8] it was 1.06%; in assay [9] it was 10.1%; in assay [10], 4.09%.

As to `Fc1ccc(-c2ncn(C3CCNCC3)c2-c2ccnc(Oc3ccc(F)c(F)c3)n2)cc1`, the inhibition worked out at 12.2% in assay [1]; 3.57% in [2]; 4.5% in assay [3]; 7.73% in [4]; 7.03% in assay [5]; 2.05% in [6]. For the same compound, the inhibition in [7] was 3.06%; in [8], 1.28%; in assay [9], 1.04%; in assay [10], -0.25%.

As to `Cc1ccc(C(=O)NC2CCC2)cc1-c1ccc(C(=O)NCC2CC2)cc1`, the inhibition was 0.6% in [1]; 0.84% in assay [2]; 0.72% in assay [3]; 3.33% in [4]; 1.69% in [5]; 0.33% in assay [6]. The inhibition was 3.09% in assay [7], 0.84% in assay [8], 1.97% in assay [9] and 0.5% in assay [10].

`COc1cc2ncn(-c3cc(OCc4cccs4)c(C(N)=O)s3)c2cc1OC`: the inhibition in assay [1] was determined as 20.3%; in assay [2] it was 2.12%; in assay [3], 9.4%; in [4] it was 2.35%; in assay [5], 4.91%; in assay [6], 3.56%. In addition, the inhibition in [7] stood at 14.7%; in assay [8], 3.17%; in [9], 13%; in assay [10], 1.68%.

Take `Cc1ccc(NC(=O)c2ccoc2)cc1-c1ccc(C(=O)NCC2CC2)cc1`: the inhibition in assay [1] was 1.79%; in assay [2], 0.31%; in assay [3] it was 0.19%; in assay [4], 3.06%; in [5], -0.33%; in assay [6], 3.06%. Also, the inhibition is 4.75% in assay [7], -0.05% in assay [8], 2.22% in assay [9] and -0.93% in assay [10].
